# According to PubChem BioAssay (Tox21):
# Values joined by “and” are separate entries in the source; they are usually repeats but may differ in a detail not shown here. Equal values may be shown once. Active and inactive are the calls of the source. Where a call stands in place of a potency, no number is given. Calls follow the shape of the dose curve; as a rule, active = well fitted activation curve with a large enough effect in the repeat runs; inconclusive = weak or mixed curves; inactive = flat fitted curve, though single readings scatter.
# Molecular target: Androgen receptor (Homo sapiens) (UniProt P10275)
# Sequence (P10275 whole entry, looked up): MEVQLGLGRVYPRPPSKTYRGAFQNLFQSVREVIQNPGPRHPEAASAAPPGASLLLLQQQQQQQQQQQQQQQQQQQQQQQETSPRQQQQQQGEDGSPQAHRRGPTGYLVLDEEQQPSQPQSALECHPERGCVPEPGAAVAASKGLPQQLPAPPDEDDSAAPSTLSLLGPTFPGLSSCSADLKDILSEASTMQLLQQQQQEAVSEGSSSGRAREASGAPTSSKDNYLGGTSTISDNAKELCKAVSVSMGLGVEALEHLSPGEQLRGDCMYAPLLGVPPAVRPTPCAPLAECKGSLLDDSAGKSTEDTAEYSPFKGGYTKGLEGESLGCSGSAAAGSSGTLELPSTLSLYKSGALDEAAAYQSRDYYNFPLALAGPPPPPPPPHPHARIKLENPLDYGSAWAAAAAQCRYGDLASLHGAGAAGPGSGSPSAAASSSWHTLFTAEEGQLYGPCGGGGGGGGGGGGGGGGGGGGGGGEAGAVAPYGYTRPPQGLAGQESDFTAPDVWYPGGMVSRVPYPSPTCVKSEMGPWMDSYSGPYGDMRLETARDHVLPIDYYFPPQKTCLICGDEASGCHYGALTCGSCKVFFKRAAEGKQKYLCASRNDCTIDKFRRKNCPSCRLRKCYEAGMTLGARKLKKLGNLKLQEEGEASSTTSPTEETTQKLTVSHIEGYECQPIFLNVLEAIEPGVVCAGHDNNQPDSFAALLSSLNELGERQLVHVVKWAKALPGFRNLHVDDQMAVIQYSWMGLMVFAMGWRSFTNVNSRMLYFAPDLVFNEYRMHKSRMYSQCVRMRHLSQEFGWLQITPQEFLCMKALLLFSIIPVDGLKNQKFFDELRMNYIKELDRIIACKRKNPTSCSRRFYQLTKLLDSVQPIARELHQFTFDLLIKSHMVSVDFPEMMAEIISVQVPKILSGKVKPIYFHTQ
# Experiment: qHTS assay to identify small molecule agonists of the androgen receptor (AR) signaling pathway using the MDA cell line (AID 743040; also: nearly all actives have a fitted effect of over 20% in size)
# Conditions: MDA-kb2 AR-luc cells, MMTV luciferase, 16 h; series mostly up to 70.3 µM
# Excerpt: National Center for Advancing Translational Sciences [NCATS]
# NIH Chemical Genomics Center [NCGC]
# U.S. Environmental Protection Agency [EPA]
# National Institutes of Environmental Health Sciences [NIEHS]
# National Toxicology Program [NTP]
# U.S. Food and Drug Administration [FDA]
# Androgen receptor (AR), a nuclear hormone receptor, plays a critical role in AR-dependent prostate cancer and other androgen related diseases. Endocrine disrupting chemicals (EDCs) and their interactions with steroid hormone receptors like AR may cause disruption of normal endocrine function as well as interfere with metabolic homeostasis, reproduction, developmental and behavioral functions. To identify the compounds that activate AR signaling, MDA-kb2 AR-luc cell line (from ATCC, deposited by Wilson et al.) was used to screen the Tox21 10K compound library. MDA-kb2 AR-luc cell line is human breast carcinoma cell line that was stably transfected with a luciferase reporter gene under control of the MMTV promoter containing response elements for both androgen receptor (AR) and glucocorticoid receptor (GR).
# Tox21 Assay Protocol Summary:
# MDA-kb2 AR-luc cells were dispensed at 3,000 cells/5 uL/well of culture medium into white wall/solid-bottom 1536-well plates using a Multidrop Combi (ThermoFisher Scientific, Waltham, MA) dispenser. After the assay plates were incubated at 37C and 0% CO2 for 5 h, 23 nL of compounds dissolved in DMSO, positive controls or DMSO only was transferred to the assay plate by a Pintool station (Kalypsys, San Diego, CA). The plates were incubated at 37C and 0% CO2 for 16 h. Then 4 uL of ONE-Glo reagent (Promega, Madison, WI) was added to each plate using a Bioraptr Flying Reagent Dispenser (FRD) workstation (Beckman Coulter, Indianapolis, IN, USA) and luminescence was quantified on a ViewLux (PerkinElmer, Shelton, CT) plate reader after 30 min incubation at room temperature.
# Potency is read from the fitted curve at half-maximal effect.
row,SMILES,Potency
1,O=C(O)c1ccc(C(=O)O)c(C(=O)O)c1,inactive
2,CC(CCO)CC(C)(C)C (stereo not given),inactive
3,O=C(O)c1cc2ccccc2cc1O,inactive
4,OCc1cccc(Oc2ccccc2)c1,inactive
5,CC(C)CC(=O)CC(C)CC(C)C (stereo not given),inactive
6,OCc1ccccc1,inactive
7,CC(=O)CC(C)(C)O,inactive
8,CC(=O)OCc1ccccc1,inactive
9,COC(=O)c1cccnc1,inactive
10,COc1ccc(C)cc1N,inactive
11,Cc1ccc([N+](=O)[O-])cc1S(=O)(=O)O,inactive
12,CN/C(=C\[N+](=O)[O-])NCCSCc1csc(CN(C)C)n1,inactive
13,O=C(O)Cn1c(=O)n(Cc2ccc(Br)cc2F)c(=O)c2ccc(Cl)cc21,inactive
14,COc1ccccc1OCC(O)CO (stereo not given),inactive
15,CCCCCC(=O)O,inactive
16,CCNc1ccccc1,inactive
17,COc1cc(OC)c(C(=O)CCCN2CCCC2)c(OC)c1,inactive
18,C[C@]12CCC(=O)C=C1CC[C@@H]1[C@@H]2[C@@H](O)C[C@@]2(C)[C@H]1CC[C@]2(O)C(=O)CO,119 nM (active) and 69.3 nM (active)
19,CSc1ccc(Cl)cc1,inactive
20,CC(=O)Oc1ccc(C)cc1,inactive
